Data as given in PubChem BioAssay AID2242 (National Center for Advancing Translational Sciences (NCATS), 2010).
Hit rate of the full screen: of about 200,000 compounds, about 720 (0.36%) were called active. Inconclusive results (about 8%) are left out. Calls follow the shape of the dose curve; as a rule, active = well fitted activation curve with a large enough effect; inconclusive = small, poorly fitted or top-dose-only effect, or effect the other way, or another doubt; inactive = flat fitted curve, though single readings scatter. Some of the results follow.

Each molecule was assayed against Lysosomal alpha-glucosidase (Homo sapiens) (UniProt P10253) (assay: qHTS Assay for Activators of Human alpha-Glucosidase as a Potential Chaperone Treatment of Pompe Disease). Conditions: purified enzyme, 4-MU-alpha-glucoside fluorescence, 20 min; series mostly up to 76.9 µM.
Summary of the method: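 Compounds titrated up to 77 uM against 4 nM enzyme and 400 uM methylumbelliferyl substrate at room temperature, 20 min, pH 5.0. Basic stop, then 4-methylumbelliferone fluorescence (365/440 nm) normalized to no-enzyme and enzyme controls; Hill-equation AC50.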
Also: nearly all actives have a fitted effect of over 80% in size.
Potency is read from the fitted curve at half-maximal effect.

Potency, active:
Cc1cc(=O)oc2c(CN3CC(C)OC(C)C3)c(O)c(Cl)cc12 (stereo not drawn) 10 µM, O=c1oc2c(CN3CCOCC3)c(O)ccc2c2c1CCCC2 35.5 µM, C=CCNC(=O)c1c(N)n(-c2cccc(S(N)(=O)=O)c2)c2nc3ccccc3nc12 25.1 µM, CCOC(=O)c1nc2nc(-c3cccs3)cc(C(F)(F)F)n2n1 14.1 µM, CN(C)CCNC(=O)c1cc2c(s1)-c1ccccc1OC2 6.31 µM, O=C(NCc1cccs1)c1cc2c(s1)-c1ccccc1OC2 39.8 µM, COC(=O)c1ccc(-c2ncc(-c3cccc4ccccc34)o2)cc1 28.2 µM, Cc1cc(-c2ccc(C(=O)O)s2)cnc1N 28.2 µM, O=C(COC(=O)c1ccccc1Nc1ccccc1)NCc1ccccc1Cl 28.2 µM, CCCCNS(=O)(=O)c1ccc2nc(-c3cccs3)cc(C(=O)NCC(OC)OC)c2c1 25.1 µM, COc1cc2cc(C(N)=O)c(N)nc2cc1OC 35.5 µM, COc1ccccc1N1CCN(C(=O)c2c(-c3ccccc3)noc2C)CC1 35.5 µM, CCNC(=O)/C(C#N)=C/c1c(N2CCOCC2)nc2ccccn2c1=O 28.2 µM, O=c1cc(CN2CCN(S(=O)(=O)/C=C/c3ccccc3)CC2)c2ccc(O)cc2o1 35.5 µM, O=c1cc(CN2CCN(S(=O)(=O)c3ccc4c(c3)OCCO4)CC2)c2ccc(O)cc2o1 28.2 µM, O=c1[nH]c(=O)c2nc(-c3ccc(Cl)cc3)cnc2[nH]1 28.2 µM, CCN1c2ccccc2-c2nc3ccccc3n2C1c1ccccn1 (stereo not drawn) 31.6 µM, c1ccc(CN2c3ccccc3-c3nc4ccccc4n3C2c2ccccn2)cc1 (stereo not drawn) 28.2 µM, CCOCC(=O)Nc1ccc(-c2cn3cccnc3n2)cc1 35.5 µM, CC(=O)Nc1ccc(-c2cn3cccnc3n2)cc1 28.2 µM, CCOCC(=O)Nc1cc(-c2cn3cccnc3n2)ccc1C 35.5 µM, COCC(=O)Nc1ccc(-c2cn3cccnc3n2)cc1 35.5 µM, CCCCCC(=O)Nc1ccc(-c2cn3cccnc3n2)cc1 35.5 µM, Cc1onc(-c2ccccc2Cl)c1C(=O)Nc1cccc(-c2nc3ncccn3c2C)c1 35.5 µM, Cc1onc(-c2ccccc2Cl)c1C(=O)Nc1ccc(-c2cn3cccnc3n2)cc1 35.5 µM, CC(C)(O[C@@H]1O[C@H](CO)[C@@H](O)[C@H](O)[C@H]1O)[C@H]1Cc2cc3ccc(=O)oc3cc2O1 35.5 µM, O=C(Oc1cc2oc(=O)c3c(c2cc1Cl)CCCC3)c1ccco1 10 µM, O=C(Oc1ccc2c3c(c(=O)oc2c1)CCCC3)c1ccco1 35.5 µM, O=C(Oc1ccc2c3c(c(=O)oc2c1)CCC3)c1ccco1 35.5 µM, CCCc1cc(NCC2CCCO2)n2c(nc3ccccc32)c1C#N (stereo not drawn) 35.5 µM, CC(C)c1cc(NCC2CCCO2)n2c(nc3ccccc32)c1C#N (stereo not drawn) 35.5 µM, CCN1CCN(CCCNC(=O)c2cc3cc4ccc(OC)cc4nc3o2)CC1 35.5 µM, COc1ccc2cc3cc(C(=O)NCCCN4CCOCC4)oc3nc2c1 35.5 µM, CCCSc1nc2sc3c(c2c(=O)[nH]1)CCN(Cc1ccccc1)C3 31.6 µM, COC(=O)c1ccncc1N 35.5 µM, COC(=O)c1sc2cnccc2c1N 35.5 µM, COC(=O)c1sc2ccccc2c1N 39.8 µM, Cc1ccc(-n2c(N)c(S(=O)(=O)c3ccccc3)c3nc4ccccc4nc32)cc1 25.1 µM, Cc1ccc(S(=O)(=O)c2c(N)n(CC3CCOC3)c3nc4ccccc4nc23)cc1 (stereo not drawn) 35.5 µM, Cc1ccc(S(=O)(=O)c2c(N)n(CCCO)c3nc4ccccc4nc23)cc1 35.5 µM, Cc1cccc(S(=O)(=O)c2c(N)n(-c3ccccc3)c3nc4ccccc4nc23)c1 35.5 µM, Cc1ccc(S(=O)(=O)c2c(N)n(C)c3nc4ccccc4nc23)cc1 25.1 µM, Nc1c(S(=O)(=O)c2ccccc2)c2nc3ccccc3nc2n1C1CC1 28.2 µM, Nc1c(S(=O)(=O)c2ccccc2)c2nc3ccccc3nc2n1CCN1CCOCC1 39.8 µM, Nc1c(S(=O)(=O)c2ccccc2)c2nc3ccccc3nc2n1Cc1ccco1 28.2 µM, COCCCn1c(=NC(=O)c2ccncc2)c(C#N)cc2c(=O)n3cccc(C)c3nc21 35.5 µM, COCCCn1c(=NC(=O)c2ccccc2)c(C#N)cc2c(=O)n3cccc(C)c3nc21 39.8 µM, Cc1cccn2c(=O)c3cc(C#N)c(=NC(=O)c4ccncc4)n(CCCOC(C)C)c3nc12 35.5 µM, CCC12OC(=N)C(C#N)(C1C)C(C#N)(C#N)C(c1ccccc1)O2 (stereo not drawn) 39.8 µM, CCC1OC2(C)OC(=N)C1(C#N)C(C#N)(C#N)C2c1ccccc1 (stereo not drawn) 35.5 µM, CC(=O)Nc1ccc(S(=O)(=O)C(C#N)c2nc3ccccc3nc2NCCO)cc1 (stereo not drawn) 35.5 µM, CC(=O)Nc1ccc(S(=O)(=O)C(C#N)c2nc3ccccc3nc2NCCCO)cc1 (stereo not drawn) 31.6 µM, Cc1ccc(S(=O)(=O)NC(C(=O)Oc2ccc3ccc(=O)oc3c2)c2ccccc2)cc1 (stereo not drawn) 35.5 µM, Cc1ccc(S(=O)(=O)NC(C(=O)Oc2ccc3c(C)c(Cl)c(=O)oc3c2)c2ccccc2)cc1 (stereo not drawn) 28.2 µM, Cc1ccc(S(=O)(=O)NC(C(=O)Oc2cc3oc(=O)cc(C)c3cc2Cl)C(C)C)cc1 (stereo not drawn) 31.6 µM, CC(NC(=O)OC(C)(C)C)C(=O)Oc1ccc2ccc(=O)oc2c1 (stereo not drawn) 31.6 µM, O=C(Oc1ccc2ccc(=O)oc2c1)C1CCCCC1 35.5 µM, CC(C)(C)OC(=O)NCCC(=O)Oc1ccc2ccc(=O)oc2c1 35.5 µM, Cc1c(CCC(=O)O)c(=O)oc2cc(O)ccc12 35.5 µM, CCOC(=O)CCc1c(C)c2ccc(O)cc2oc1=O 35.5 µM, Cc1cccc(C(=O)N=c2c(C#N)cc3c(=O)n4cccc(C)c4nc3n2Cc2ccco2)c1 35.5 µM, Cc1ccccc1C(=O)N=c1c(C#N)cc2c(=O)n3cccc(C)c3nc2n1Cc1ccco1 35.5 µM, Clc1ccc(N2N=C(c3cccs3)CC2c2ccco2)cc1 (stereo not drawn) 35.5 µM, Fc1ccc(N2N=C(c3cccs3)CC2c2ccco2)c(F)c1 (stereo not drawn) 31.6 µM, O=c1oc2ccccc2c2c1SC(C(F)(F)F)C2 (stereo not drawn) 31.6 µM, NS(=O)(=O)c1ccc(N2N=C(c3ccccc3)CC2c2ccccc2)cc1 (stereo not drawn) 31.6 µM, COc1ccc(C2CC(c3ccccc3)=NN2c2ccc(Cl)c(C(=O)O)c2)cc1 (stereo not drawn) 28.2 µM, NS(=O)(=O)c1ccc(N2N=C(c3ccc(Br)cc3)CC2c2ccc(F)cc2)cc1 (stereo not drawn) 31.6 µM, O=S(=O)(O)c1ccc(N2N=C(c3ccccc3)CC2c2ccccc2)cc1 (stereo not drawn) 35.5 µM, CCc1ccc(C2=NN(c3ccc(S(N)(=O)=O)cc3)C(c3ccc(F)cc3)C2)cc1 (stereo not drawn) 31.6 µM, NS(=O)(=O)c1ccc(N2N=C(c3ccccc3)CC2c2ccc(F)cc2)cc1 (stereo not drawn) 31.6 µM, COc1ccc(C2CC(c3ccccc3)=NN2c2ccc(S(N)(=O)=O)cc2)cc1OC (stereo not drawn) 31.6 µM, NS(=O)(=O)c1ccc(N2N=C(c3ccccc3)CC2c2cccc(F)c2)cc1 (stereo not drawn) 35.5 µM
